# Measurements as given in PubChem BioAssay (NCATS).
# Inconclusive results are not listed. Where a call stands in place of a potency, no number is given. The source made the active and inactive calls. The call rests on the fitted dose curve; in most records, active means well fitted cell-killing curve with a large enough effect; inconclusive means small, poorly fitted or top-dose-only effect; inactive means no such curve, though single readings can be large or run the other way.
# Assay: qHTS of pediatric cancer cell lines to identify multiple opportunities for drug repurposing: Primary screen for LAN-5 cells (AID 1347100)
# Conditions: LAN-5 neuroblastoma viability, CellTiter-Glo luminescence, 48 h; series mostly up to 46 µM
# Description: Drug repurposing or repositioning has been offered as a strategy for drug development in oncology programs. This approach has special potential for childhood cancers and other rare or orphan diseases, where the expected return on new drug development has been a disincentive to pharmaceuticals.
# In this project we exploit the poly-pharmacology of drugs to discover new indications via phenotypic screening of a panel of 19 well-characterized cell lines derived from solid tumors seen in children and adolescents. The goal is to identify approved drugs with previously unrecognized anticancer properties that has the potential to reveal new mechanisms and biological processes involved in carcinogenesis or drug resistance. We employed a titration-based paradigm (quantitative high-throughput screening or qHTS), where all compounds were tested at multiple concentrations for their effect on cell viability. Concentration-response curves (CRCs) were derived directly from the primary screen, and both potency and efficacy values were used to identify compounds with robust bioactivity profiles. We screened the NIH Chemical Genomics Center (NCGC) Pharmaceutical Collection (NPC) and Mechanism Interrogation Plate (MIPE) small molecule collections of approved and investigational compounds against these cell lines; and measured metabolically active cells after 48 hours of compound treatment as a proxy for cell viability.
# Assay Submitter: Nathalia J. Martinez, National Center for Advancing Translational Sciences, National Institutes of Health, Rockville, MD, USA; email: natalia.martinez@nih.gov
# [1] Shen, M et al. Quantitative high-throughput phenotypic screening of pediatric cancer cell lines identifies multiple opportunities for drug repurposing. Oncotarget 2017 Dec 19;9(4):4758-4772. PMID 29435139.
# The cells were obtained from University of North Carolina (UNC), Pediatric Preclinical Testing Program (PPT), and Coriell Institute (CI).
# qHTS cell viability assay:
# Cells were assayed in growth media at a density of 500-1,000 cells/well. Five microliters of cells were dispensed into 1,536-well, white, solid-bottom, TC-treated plates (Greiner Bio One) using a multidrop dispenser and incubated at 37 degrees C, 5% CO2, under a humidified atmosphere for 5 hours. Twenty-three nanoliters of compounds and controls (neutral control DMSO or positive control bortezomib at final concentration of 2.3 µM) were subsequently transferred by Kalypsys pintool. For primary screens, the MIPE collection was tested at 11-point dilutions (final concentrations range from 0.78 nM to 46 µM) and the NPC collection at 8-point dilutions (final concentrations range from 0.59 nM to 46 µM). Compounds tested in follow-up screens were assayed at 11-point dilutions. Cells were incubated for 48 hours, followed by addition of 3 µL of CellTiter-Glo (Promega). After a 15 min incubation at room temperature, samples were analyzed for luminescence intensity using a ViewLux High-throughput CCD imager equipped with clear filters.
# Potency means the concentration at half of the fitted maximal effect.
SMILES,Potency,"activity change, negative = cytotoxic"
O=C(Oc1ccccc1C(=O)O)c1ccccc1O,inactive,
Cc1cccc(Nc2cc(Cl)nc(SCC(=O)O)n2)c1C,inactive,
NC(=O)c1ncn([C@@H]2O[C@H](CO)[C@@H](O)[C@H]2O)n1,inactive,
O=C1O[C@H]([C@@H](O)CO)C(O)=C1O,inactive,
CCN(CC)CCNC(=O)c1cc(Cl)c(N)cc1OC,inactive,
CN(C)CCCO[C@@H]1[C@H]2OC(C)(C)O[C@H]2O[C@@H]1C(O)CO (stereo not given in full),inactive,
N[C@@H](CSCCCO)C(=O)O,inactive,
CNCC(O)c1ccc(O)c(O)c1 (stereo not given),inactive,
OCC(CO)N[C@H]1C[C@](O)(CO)[C@@H](O)[C@H](O)[C@H]1O,inactive,
COc1ccc(Cl)cc1C(=O)NCCc1ccc(S(=O)(=O)NC(=O)NC2CCCCC2)cc1,inactive,
O=C(O)c1ccccc1O,inactive,
O=C1N=C(O)CN1/N=C/c1ccc(-c2ccc([N+](=O)[O-])cc2)o1,inactive,
CC(CN(C)C)CN1c2ccccc2CCc2ccccc21 (stereo not given),inactive,
C[C@](N)(Cc1ccc(O)cc1)C(=O)O,,-5.33% [at 4.84 µM] (inactive)
Cc1c(Cl)cccc1Nc1ccccc1C(=O)O,inactive,
Cc1cc2nc3c(=O)[nH]c(=O)nc-3n(C[C@H](O)[C@H](O)[C@H](O)CO)c2cc1C,inactive,
CC(C)(C(=O)O)c1ccc(C(O)CCCN2CCC(C(O)(c3ccccc3)c3ccccc3)CC2)cc1 (stereo not given),inactive,
CN(N=O)C(=O)N[C@@H]1[C@@H](O)[C@H](O)[C@@H](CO)O[C@@H]1O,inactive,
Cc1ncc(COP(=O)(O)O)c(C=O)c1O,inactive,
C[C@@H]1CCN(C(=O)[C@H](CCCN=C(N)N)NS(=O)(=O)c2cccc3c2NC[C@H](C)C3)[C@@H](C(=O)O)C1,inactive,

SMILES,Potency,"activity change, negative = cytotoxic"
OCC(O)CN1CCN(c2ccccc2)CC1 (stereo not given),inactive,
CCC(=O)c1ccc(O)cc1,inactive,
COC(=O)[C@H]1[C@H]2C[C@@H]3c4[nH]c5cc(OC)ccc5c4CCN3C[C@H]2C[C@@H](OC(=O)COc2ccc(OC)cc2)[C@@H]1OC,inactive,
CC1(C)OC(=O)NC1=O,inactive,
NC(=O)NC(=O)Cc1ccccc1,inactive,
CC(=O)Nc1ccc(/C=N/NC(N)=S)cc1,inactive,
NCC(=O)CCC(=O)O,inactive,
CC12CCC(CC1)C(C)(C)O2,inactive,
CN1CCN(C2Cc3ccccc3Sc3ccc(Cl)cc32)CC1 (stereo not given),9.44 µM (active),
CCCn1cnc2c1c(=O)n(CCCCC(C)=O)c(=O)n2C,inactive,
COc1ccc(S(=O)(=O)Nc2nnc(CC(C)C)s2)cc1,inactive,
CC(CN1c2ccccc2Sc2ccccc21)N(C)C (stereo not given),inactive,
CO/N=C(\C(=O)N[C@@H]1C(=O)N2C(C(=O)O)=C(CSc3nc(=O)c(O)nn3C)CS[C@H]12)c1csc(N)n1,inactive,
CC1=C(CC(=O)O)c2cc(F)ccc2/C1=C\c1ccc(S(C)=O)cc1 (stereo not given),inactive,
COc1cc2[nH]c(=O)[nH]c(=O)c2cc1OC,inactive,
COc1ccc2[nH]c(S(=O)Cc3ncc(C)c(OC)c3C)nc2n1 (stereo not given),inactive,
CC(=O)CCC(=O)O,inactive,
COC(=O)C1=C(C)NC(C)=C(C(=O)OC)C1c1ccccc1[N+](=O)[O-],inactive,
CN(C)CC[C@@H](c1ccc(Cl)cc1)c1ccccn1,inactive,
O=C(O)CC(O)C(=O)O (stereo not given),inactive,
